# MsrA inhibitor: bovine MsrA enzyme inhibitors, primary screen, biochemical, absorbance, HTS. Methionine sulfoxide reductase A (Bos taurus). purified bovine MsrA, absorbance read-out. actives 0.75% (n = 360,000). inhibition, % at 15.5 µM; in the data active = inhibition above about 4.5%;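 note: 0% = vehicle wells with enzyme and 100% = reference inhibitor wells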
# PG9 binder: binders of HIV-1 gp120 antibody PG9, primary screen, biochemical, TR-FRET; actives 0.43% (n = 360,000); HIV-1 gp120 / PG9 antibody interaction; inhibition, % at 6.7 µM; TR-FRET gp120-PG9 antibody binding; in the data active = inhibition above about 8.5%
# bovine MsrA act: bovine MsrA enzyme activators, primary screen, biochemical, absorbance, HTS. Methionine sulfoxide reductase A (Bos taurus). actives 0.3% (n = 360,000). purified bovine MsrA, absorbance read-out. activation, % at 10.6 µM; in the data active = activation above about 7.5%;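 note: 0% = vehicle and 100% = reference activator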
# HGIII-sPLA2 inh: human group III sPLA2 inhibitors, primary screen, biochemical, QFRET, BODIPY PC-A2 liposome substrate | QFRET BODIPY PC-A2 liposome hydrolysis, fluorescence | inhibition, % at 12.2 µM | actives 0.56% (n = 370,000) | AID 743126, 2013;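 active = inhibition above mean plus 3 SD of compounds lying within the high and low control bounds, cut at about 19% in these data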;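 note: 0% = median of test compound wells and 100% = no enzyme DMSO wells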
# Target sequence (Q9NZ20 whole entry, looked up): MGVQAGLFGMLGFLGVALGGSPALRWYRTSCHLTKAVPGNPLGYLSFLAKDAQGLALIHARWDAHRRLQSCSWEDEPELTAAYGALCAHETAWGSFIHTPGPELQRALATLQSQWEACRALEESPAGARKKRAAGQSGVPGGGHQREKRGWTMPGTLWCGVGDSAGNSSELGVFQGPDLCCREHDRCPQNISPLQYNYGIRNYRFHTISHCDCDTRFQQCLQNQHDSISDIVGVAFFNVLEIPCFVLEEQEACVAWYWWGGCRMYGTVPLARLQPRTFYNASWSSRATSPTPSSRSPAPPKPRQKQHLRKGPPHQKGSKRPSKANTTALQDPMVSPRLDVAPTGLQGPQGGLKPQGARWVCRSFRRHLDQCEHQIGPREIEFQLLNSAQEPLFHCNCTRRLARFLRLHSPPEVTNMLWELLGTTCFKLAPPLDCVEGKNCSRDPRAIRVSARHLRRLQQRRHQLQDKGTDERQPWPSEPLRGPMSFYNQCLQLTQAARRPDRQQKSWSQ
# rCAG RNA binder: binders of r(CAG) RNA repeats, primary screen, biochemical, fluorescence; r(CAG) RNA repeat, TO-PRO-1 dye displacement fluorescence; inhibition, % at 3 µM; actives 1.3% (n = 370,000);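 active = inhibition above the plate cutoff, the mean of all test compounds on that plate plus 3 SD, cut at about 35% in these data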;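 note: 0% = DMSO alone and 100% = 100 µM mitoxantrone as full dye displacement; higher means more dye released from RNA so lower well fluorescence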
# rCAG bind conf: small molecules binding CAG repeat RNA – biochemical, fluorescence, confirmation | shares compounds with rCAG RNA binder | r(CAG) RNA repeat, TO-PRO-1 dye displacement fluorescence | inhibition, % at 3 µM | actives 70% (n = 4,300) | AID 652065, 2013;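 active = inhibition above a per-plate cutoff, the mean inhibition of sample wells plus 3 SD, cut at about 35% in these data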;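 note: loss of TO-PRO-1 fluorescence as compound displaces dye from 1x1 AA loop RNA; 0% = DMSO only wells and 100% = 100 µM mitoxantrone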
# DNA CAG counter: displacement of TO-PRO-1 from CAG DNA duplex, counter-screen for rCAG RNA repeat binder project, biochemical, fluorescence, TO-PRO-1 dye, d(CAG) DNA oligo | shares compounds with rCAG RNA binder | d(CAG) DNA oligo TO-PRO-1 dye displacement | inhibition, % at 3 µM | actives 94% (n = 4,300) | AID 652068, 2013;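 active = inhibition above its plate's cutoff, the mean test-well inhibition plus 3 SD, cut at about 4.8% in these data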;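 note: 0% = DNA dye mix with DMSO and 100% = 100 µM mitoxantrone; hits displace the dye from DNA and so lower well fluorescence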
# Starred values were filed as active, the others as inactive; . = no result shown. Hits are enriched below; roughly 3.2% of the tested compounds scored in any of these assays.
SMILES,MsrA inhibitor,PG9 binder,bovine MsrA act,HGIII-sPLA2 inh,rCAG RNA binder,rCAG bind conf,DNA CAG counter
COc1cc(/C=N\N=C2/SC(CC(=O)O)C(=O)N2c2ccc(O)cc2)ccc1O (stereo not given),3.7,-1.8,-7.0,-6.2,5.8,.,.
Cc1cc(/C=C2\SC(=S)NC2=O)c(C)n1-c1cccc(O)c1,0.7,-3.2,-6.3,9.9,51.6*,35.5*,13.5*
CCOC(=O)c1ccc(Nc2c(CC)c(C)nc3ncnn23)cc1,3.5,-3.0,-5.4,0.8,-5.4,.,.
CC(C)C(N)c1csc(NC(=O)Nc2ccc(OC(F)(F)F)cc2)n1 (stereo not given),-1.1,-1.5,-4.3,3.9,40.1*,25.5,2.2
COCCNC(=S)N/N=C/c1ccc([N+](=O)[O-])cc1,3.7,-0.2,-6.5,3.4,0.6,.,.
O=S(=O)(Nc1nc2ccccc2nc1N1CCN(c2ccccc2)CC1)c1ccc(F)cc1,1.1,-1.7,-7.9,-15.2,69.1*,67.2*,28.3*
C=CCN=C1NC(CCc2ccccc2)C(C(=O)OC)=C(C)N1C (stereo not given),1.2,1.4,.,13.7,3.7,.,.
CC1=CC(C)(C)NC(=S)N1c1cccc2cc(S(=O)(=O)O)ccc12,1.1,-2.1,-9.7,-11.4,43.4*,87.1*,57.6*
Cc1ccc(S(=O)(=O)N2[C@@H](c3ccc(C(C)(C)C)cc3)C(C(=O)O)=CC[C@H]2c2cccc(Cl)c2)cc1,1.1,-2.4,-1.8,-41.5,87.8*,74.8*,41.0*
COc1ccc(NC(=S)N(Cc2ccc(C(=O)O)cc2)Cc2ccc(OC)c(OC)c2)cc1,-0.3,0.5,-2.2,4.4,9.2,.,.
COc1ccc(CC(N)c2csc(NC(=O)Nc3cccc(C(F)(F)F)c3)n2)cc1 (stereo not given),-1.5,-0.5,-1.1,17.7,47.0*,26.1,7.1*
O=C1N=c2ccccc2=C1c1sc(=S)n(NC(=O)c2ccccc2)c1O,-0.1,-2.5,4.2,6.0,60.6*,40.6*,19.7*
O=[N+]([O-])c1ccc(S(=O)(=O)Nc2ccc(-c3ccc(N4CCCC4)nn3)cc2)cc1,2.5,1.8,-0.5,-15.3,25.1,.,.
C/C=C/c1ccccc1OCCCN1CCC(C(O)(c2ccccc2)c2ccccc2)CC1,.,.,.,-23.7,0.2,.,.
CCc1nnc(NS(=O)(=O)c2ccc(N=Cc3c(C)[nH]n(-c4ccc(Cl)cc4)c3=O)cc2)s1,1.1,-2.2,-3.2,-10.8,48.6*,83.7*,58.7*
COC[C@H]1CCCN1c1cccc2c1S(=O)(=O)N(C1CC1)CC[C@@H](C)O2,.,.,.,5.5,5.5,.,.
CCN(CC)c1ccc(C(=C2C=CC(=[N+](CC)CC)C=C2)c2ccc(S(=O)(=O)O)cc2S(=O)(=O)[O-])cc1,-0.2,-75.2,-2.3,-3.8,45.5*,58.1*,17.6*
CCOC(=O)Cc1csc(NS(=O)(=O)c2ccc3c4c(cccc24)C(=O)N3CC)n1,1.8,0.4,-0.7,-31.4,55.8*,46.8*,13.2*
O=C(O)CSCC(=O)N(Cc1ccccc1)c1nc(-c2ccccc2)c(-c2ccccc2)s1,-0.3,-0.1,-4.2,-30.6,68.3*,85.6*,53.6*
O=C(CSc1ccc(-c2ccco2)nn1)c1cccc([N+](=O)[O-])c1,0.2,-3.5,-2.7,-38.3,35.5*,16.8,11.3*
CCOc1ccc(-c2cc(NC(=O)c3c(F)cccc3F)c(C(=O)O)s2)cc1,2.5,-3.0,-12.5,-36.5,82.6*,85.2*,43.7*
Cc1c(CCC(=O)NCCC(=O)O)c(=O)oc2c(C)c3oc4c(c3cc12)CCCC4,0.7,2.6,-3.8,-11.1,41.9*,38.2*,10.3*
CN(C)S(=O)(=O)c1ccc2nc(COCc3nc4ccc(S(=O)(=O)N(C)C)cc4[nH]3)[nH]c2c1,.,.,.,-9.9,.,.,.
O=C(/C=C/c1ccco1)c1cccnc1,2.1,0.9,-3.6,9.7,36.1*,9.6,5.2*
CC(C)(C)c1ccc(OCCSc2nc3ccccc3n2CC(=O)O)cc1,-0.7,-2.1,-3.7,-23.8,39.1*,42.9*,10.9*
SMILES,MsrA inhibitor,PG9 binder,bovine MsrA act,HGIII-sPLA2 inh,rCAG RNA binder,rCAG bind conf,DNA CAG counter
COc1cccc(CCN2C(=O)CCC3=C2CCC3=O)c1,.,.,-3.6,.,.,.,.
CC1=Nc2ccccc2/C1=C\c1nc(-c2ccc(C(F)(F)F)cc2)oc1O,-0.5,-0.2,-2.1,-4.9,12.7,.,.
Cc1ccc(S(=O)(=O)Nc2cccc(S(=O)(=O)Nc3ccccc3C(=O)O)c2)c(C)c1,1.5,2.0,0.1,-51.1,66.7*,64.9*,26.4*
COc1ccc(CN2CCN(c3nc4ccccc4s3)CC2)cc1,-0.1,-0.5,-4.4,-2.3,-2.6,.,.
Cc1ccc(CN2C(=O)S/C(=C\c3ccccc3OCC(=O)O)C2=O)cc1,1.8,-1.6,-4.6,-26.6,60.5*,63.5*,17.7*
Cc1[nH]n(-c2ccccc2)c(=O)c1C(c1ccccc1[N+](=O)[O-])C(C#N)C#N (stereo not given),-0.3,-2.4,-1.2,-4.6,7.5,.,.
CC1=CS/C(=C(/C#N)C(=O)N2CCCCC2)N1c1ccccc1,4.1,1.2,-4.0,1.0,-1.3,.,.
COc1ccc(-c2csc(C(C#N)=C(O)CSc3nccn3C)n2)cc1OC,2.0,0.6,-13.3,-2.8,54.4*,23.3,7.2*
CN1C(=O)/C(=C/c2ccc(C(=O)Nc3ccc(O)cc3C(=O)O)cc2)SC1=S,1.2,-0.9,-3.5,-11.8,54.6*,94.3*,81.8*
Cc1c(O)nc(SCC(=O)Nc2ccc3c4c(cccc24)CC3)n(-c2ccc(F)cc2)c1=O,0.4,-1.2,-4.7,0.4,45.5*,29.8,8.3*
COc1ccccc1C(=O)NC1CCCCN(Cc2cccc(C(F)(F)F)c2)C1=O (stereo not given),.,.,.,-3.8,-2.3,.,.
Cc1cc(/C=N/Nc2ccc([N+](=O)[O-])cn2)c(C)n1-c1ccc(C(=O)O)cc1,1.7,-8.4,-5.9,-6.6,42.3*,32.2,9.4*
CCCCOCCCNC(=O)C[C@H]1C(=O)N(Cc2ccc(OC)cc2)C2=CCCC[C@@]21C(=O)OCC,.,.,.,-2.5,-1.1,.,.
COc1ccc(C(=O)/C=C(\Nc2ccc(F)cc2)c2ccc(OC)cc2OC)c(OC)c1,.,.,.,-13.6,7.0,.,.
COc1nccnc1NS(=O)(=O)c1ccc(N=Cc2c(C)[nH]n(-c3ccc(Cl)cc3)c2=O)cc1,-0.6,-2.9,.,2.4,4.2,.,.
CCN(CC)S(=O)(=O)c1ccc(NS(=O)(=O)c2ccc(OC)c([N+](=O)[O-])c2)cc1,-0.2,-0.8,-8.0,-30.3,42.5*,18.4,3.9
CCN(CC)S(=O)(=O)c1ccc(OC)c(NC(=O)COc2ccc3c(C)cc(=O)oc3c2)c1,1.2,2.0,-0.8,8.8,11.2,.,.
